Bioassay records: PubChem, several laboratories
PrP 5UTR inh = inhibition of PrP 5' UTR reporter expression. cell-based PrP 5' UTR mRNA reporter, plate reader. inhibition, % (concentration not given with the values). 340,000 compounds, 0.35% hits; in the data active = inhibition above about 52%; also: 0 = median of the neutral control wells
PfHsp40 rescue = compounds rescuing yeast from Plasmodium falciparum HSP40 toxicity. S. cerevisiae expressing PfHsp40, growth rescue, ATP luminescence. growth rescue, % at 12.5 µM. 340,000 compounds, 0.68% hits. AID 504582; in the data active = growth rescue above about 28%, passing the limit was not always enough;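 also: yeast W303a lacking pdr1 and pdr3 grown in galactose medium; growth measured after three days at 30 °C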
Mtb FBA inh = inhibitors of M. tuberculosis fructose-bisphosphate aldolase | purified M. tuberculosis FBA, fluorescence read-out | inhibition, % at 1 µM | AID 588726 | 360,000 compounds, 2.3% hits; in the data active = inhibition above about 27%;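 also: 0% = vehicle and 100% = reference inhibitor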
Target sequence (P9WQA3 whole entry, looked up): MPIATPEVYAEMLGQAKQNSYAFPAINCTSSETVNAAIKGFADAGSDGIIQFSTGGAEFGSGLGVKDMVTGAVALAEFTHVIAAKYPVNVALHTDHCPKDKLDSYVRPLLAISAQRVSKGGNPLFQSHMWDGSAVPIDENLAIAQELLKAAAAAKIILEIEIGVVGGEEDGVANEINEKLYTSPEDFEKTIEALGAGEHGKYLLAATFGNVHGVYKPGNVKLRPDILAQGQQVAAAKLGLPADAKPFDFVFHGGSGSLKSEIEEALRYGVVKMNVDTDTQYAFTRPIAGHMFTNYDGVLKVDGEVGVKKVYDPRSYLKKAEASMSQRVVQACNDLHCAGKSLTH
BJeLR viability = BJeLR cell viability loss | BJeLR (HRASV12) viability, CellTiter-Glo ATP luminescence, 48 h | inhibition, % (concentration not given with the values) | 300,000 compounds, 0.17% hits | AID 1554; in the data active = inhibition above about 50%
PrPC surface inh = inhibitors of human cell surface prion protein PrPC. P04156. TR-FRET read-out. inhibition, % at 13.8 µM. 370,000 compounds, 0.43% hits. AID 720596; in the data active = inhibition above about 24%; also: 0% = median of the test wells and 100% = reference compound wells
GDH-TPI counter = inhibits GDH-TPI coupling enzymes, artifact for Mtb FBA screen | inhibition, % at 4.8 µM | 360,000 compounds, 1.2% hits | GDH-TPI coupled enzyme counterscreen, NADH absorbance | AID 588335; in the data active = inhibition above about 30%;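 also: 0% = DMSO wells and 100% = wells lacking the enzyme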
The depositor's hits bear a star; nt = no result given; + = active, no number. Compounds with a hit are over-represented: about 4.5% of the library has one in this group of screens.

SMILES	PrP 5UTR inh	PfHsp40 rescue	Mtb FBA inh	BJeLR viability	PrPC surface inh	GDH-TPI counter
COc1ccc(-c2cc(C(=O)c3c(N)n(C)c(=O)n(C)c3=O)c3ccccc3n2)cc1	-31	1	6	1	7	35*
CCC(CC)NC(=O)O[C@H]1CC[C@@]23CCCN2C(=O)CCC[C@H]3C1	nt	nt	nt	nt	-5	nt
CC(=O)/C=C/n1c(=S)oc2ccccc21	nt	nt	nt	71*	7	nt
Cc1ccc(NC(=O)COC(=O)CC2CCCC2)cc1Cl	5	1	5	-9	nt	4
CC(C)(C)OC(=O)N/N=C/c1ccc(N2CCOCC2)s1	-44	-1	-3	4	-9	35*
Nc1sc(-c2ccccc2)cc1C(=O)NCCc1c[nH]c2ccccc12	nt	nt	nt	nt	12	nt
Cc1ccc(-n2c(SCC(=O)Nc3cccc4ccccc34)nnc2-c2ccccc2)cc1	nt	nt	nt	nt	12	nt
O=C(N/N=C/c1c(Cl)nc2ccccn2c1=O)c1cccnc1	-1	0	17	11	0	31*
Cc1ccc(N(C(=O)c2ccc(S(=O)(=O)N3CCCC3)cc2)C2C=CS(=O)(=O)C2)cc1 (centres undefined)	-23	-1	-2	-8	3	-2
CN(Cc1c(C(=O)N/N=C/c2cc(F)ccc2F)nnn1-c1nonc1N)C1CCCCC1	-4	1	4	5	1	0
Cc1ccc(/C=c2\sc3nc(-c4ccccc4Br)nn3c2=O)o1	-20	1	-1	11	11	26
COC(=O)c1ccc([C@H](NC(=O)c2ccco2)[C@]2(C)C[C@H]2C2CCCCC2)cc1	-12	68*	-2	-2	-3	-8
O=C(c1cscn1)N1CCC(Oc2cccnc2)CC1	nt	nt	nt	nt	-5	nt
CN(C)c1ccc(C=NCCC2(O)CCOC(C)(C)C2)cc1 (centres undefined)	-14	-1	2	-5	5	40*
CN(C)c1ccc(/C=N/NC(=O)c2cc(-c3ccc4c(c3)OCO4)n[nH]2)cc1	-27	1	3	26	-3	36*
COc1cc(N=Nc2ccc3ccccc3c2)ccc1O	-91	153*	-6	3	-9	14
COc1ccc2cc(C=O)n(C)c2c1	-29	-1	2	nt	-3	45*
CCC(C)NC(=O)c1c(N)n(CC2CCCO2)c2nc3ccccc3nc12 (centres undefined)	-18	-2	87*	-8	-3	1
Cc1ccc(CC(=O)NCCCn2ccnc2)cc1	-13	-1	-2	-5	4	8
Cc1ccc(S(=O)(=O)N2CCC(c3nc4ccccc4o3)CC2)s1	nt	nt	nt	nt	5	nt
COc1ccc(C(=O)N/C(=C\c2ccc3c(c2)OCO3)C(=O)Nc2cccc(C(=O)O)c2)cc1	-13	0	3	3	6	21
CSc1ccc(/C=N/NC(=O)c2cccc(O)c2)cc1	-56	-1	2	7	0	49*
Cn1c(C(=O)NCCN2CCOCC2)cc2c(=O)n3ccccc3nc21	-13	0	+	16	-20	22
CCOC(=O)C1=C(CN2CCN(C(=O)c3ccco3)CC2)NC(=O)NC1c1ccc(C)cc1 (centres undefined)	-5	0	-2	0	0	-3
COc1ccc(-c2cnnc(N/N=C/c3ccc(O)cc3)n2)cc1	-29	0	1	-2	-24	34*
SMILES	PrP 5UTR inh	PfHsp40 rescue	Mtb FBA inh	BJeLR viability	PrPC surface inh	GDH-TPI counter
O=C(O)c1ccc(N/N=C/c2ccc(-c3cc(Cl)ccc3Cl)o2)cc1	-51	4	8	7	6	22
CCN(CC)C(=O)CSc1nc2c(sc(=S)n2-c2ccccc2)c(=O)n1-c1ccc(OC)cc1OC	-22	0	+	-8	3	3
CCCc1cc(=O)n2[nH]c(-c3ccco3)nc2n1	3	1	12	0	-7	2
C[C@H]1[C@H](c2ccccc2)OC(O)([C@H](Cc2ccccc2)NC(=O)OC(C)(C)C)CN1C (some centres undefined)	nt	nt	nt	nt	-5	nt
C=CCNC(=S)N1CCN(Cc2ccccc2)CC1	14	0	1	1	6	0
O=C(N[C@@H](Cc1ccccc1)C(=O)N1CCC2(CC1)NCCc1[nH]cnc12)c1cccc(F)c1	-9	0	1	-2	-2	-5
COc1cc(NC(=O)COC(=O)[C@@H]2CCCN2S(=O)(=O)c2ccc(Cl)cc2)cc(OC)c1OC	-4	-1	6	8	6	8
CC(NC(=S)NC1CCC(C(C)(C)C)CC1)c1ccccc1 (centres undefined)	-13	71*	-1	1	11	7
N=C(N)SCc1nc2ccccc2c(=O)n1-c1ccccc1	-46	0	6	-1	-3	0
COc1ccc(NC2CCCN(Cc3cccc4cnccc34)C2)cc1OC (centres undefined)	-22	0	118*	-5	-3	20
CC(=O)N1CCN(C(=O)c2cc(-c3cccc4ccccc34)nc3ccccc23)CC1	-10	2	6	10	-5	6
